From PubChem BioAssay (EPA / NIEHS) come the findings set out here.

Molecules are shown by their SMILES. Calls of active or inactive are those of the source. Rule for the calls: active = hit-call score of the fitted dose curve at least 0.9, where 1 is the maximum; inactive = score below 0.9.

This experiment is described as follows: ATG_Oct_MLP_CIS: Attagene CIS-FACTORIAL HepG2 Assay for human Octamer-Binding Transcription Factor (Oct) (AID 2282993). Conditions: HepG2 Attagene cis-factorial Oct reporter, mRNA; actives raise or lower the signal. As to the method: ATG_CIS is a cell-based, multiplexed-readout assay that uses HepG2, a human liver cell line, with measurements taken at 24 hours after chemical dosing in a 24-well plate.ATG_Oct_MLP_CIS is one of 52 assay component(s) measured or calculated from the ATG_CIS assay. It is designed to make measurements of mRNA induction, a form of inducible reporter, as detected with fluorescence intensity signals by Reverse transcription polymerase chain reaction (RT-PCR) and Capillary electrophoresis technology.Data from the assay component ATG_Oct_MLP_CIS was analyzed into 1 assay endpoint. This assay endpoint, ATG_Oct_MLP_CIS, was analyzed with bidirectional fitting relative to DMSO as the negative control and baseline of activity. Using a type of inducible reporter, measures of mRNA for gain or loss-of-signal activity can be used to understand the reporter gene at the transcription factor-level as they relate to the gene POU2F1. Furthermore, this assay endpoint can be referred to as a primary readout, because this assay has produced multiple assay endpoints where this one serves a reporter gene function. To generalize the intended target to other relatable targets, this assay endpoint is annotated to the dna binding intended target family, where the subfamily is POU domain protein.
Human liver HepG2 cells are transiently transfected with multiple reporter transcription units (MRTUs) in 6-well plates using FuGene 6 reagent (Roche; 3 ml FuGene/1 mg DNA). The MRTU constructs are regulated by a cis-regulating element (promoter). […] A major difference between the CIS and TRANS system is that in CIS activities of endogenous TFs are measured, whereas the TRANS assay evaluates changes in activities of exogenous, chimeric NR-Gal4 proteins. […] At the end of 24 hour incubation, total RNA was isolated using TriZol reagent (Invitrogen). The isolated RNA is then reverse-transcribed using oligo(dT) primer and Mo-MLV reverse transcriptase (Invitrogen) with DNAse I (Ambion) treatment for 30 min. The one-tenth of the produced cDNA was amplified by PCR using Taq DNA polymerase (Invitrogen) and two reporter sequence-specific primers. The PCR products were fluorescently labeled by primer extension with 6-arboxyfluorescein (6-FAM) 5'-labeled reporter sequence-specific primer (2 min at 95 C, 20 s at 68 C and 10 min at 72 C) and these products were digested with 5U of HpaI (New England Biolabs) for 2h at 37 C. The fragments were purified using Qiaquick PCR columns (Qiagen), analyzed on an ABI 3130xL genetic analyzer (Applied Biosystems) with peak positions identified by using a set of X-rhodamine (ROX)-labeled MapMarker1000 molecular weight standards (BioVentures). The raw capillary electrophoresis data was processed using Attagraph software (Attagene).
On to `O=C(O)CCCCCCCC(=O)O`, for which the outcome was inactive. Still for that read-out and setting: next, `CCCCOCCOCCOCCOCCO`: “inactive”; `CC(=O)c1c(C)cc(C(C)(C)C)cc1C`: “inactive”. The term AC50 denotes the midpoint of the concentration-response curve, whichever way the signal moves. On to `CC1(C)CCC(C)(C)c2cc(C(=O)Nc3ccc(C(=O)O)cc3)ccc21`, for which the AC50 is 100 µM (active). Turning to `CCCCC(CC)COC(=O)/C=C\C(=O)OCC(CC)CCCC` (stereo not given), the call was inactive. Still for that read-out and setting: next, `O=c1oc(=O)c2cc3c(=O)oc(=O)c3cc12`: “inactive”; `O=C1NC(=O)c2ccccc21`: “inactive”.

For `C=CCOc1nc(OCC=C)nc(OCC=C)n1`, the outcome was inactive.

Regarding `CC(CCO)CCc1ccccc1` (stereo not given), the call was inactive. Same read-out and setting: next, `O=S(=O)(O)c1cccc2c(S(=O)(=O)O)cccc12`: “inactive”; `S=C(S)NCCNC(=S)S`: “inactive”. Still for that read-out and setting: next, `CCCCCC(CO)CCC` (stereo not given): “inactive”. The same measure, in the same setting: the value for `CCCC/C=C\CCCCCCCCCC=O` was “inactive”; that for `COc1cccc(OC)c1` was “inactive”. With `C=C(C)C(=O)NCCCN(C)C`, the result was inactive.

Consider `O=Cc1ccc(Cl)c([N+](=O)[O-])c1`, for which the outcome was inactive. On the same count and under the same terms, the value for `CC1=CCC2C(C1)C2(C)C` (stereo not given) was “inactive”; that for `CC1(C)C(=O)N(Br)C(=O)N1Cl` was “inactive”.

Regarding `O=C(O)c1cn(-c2ccc(F)cc2)c2cc(N3CCNCC3)c(F)cc2c1=O`, the compound was classed as inactive. Turning to `O=C(O)c1cccc(C(F)(F)F)c1`, the compound was classed as inactive.

As for `COC(=O)C1=C(C)NC(C)=C(C(=O)OCCN(C)Cc2ccccc2)C1c1cccc([N+](=O)[O-])c1` (stereo not given), the call was inactive.

On to `Cc1ccc(O)c(C(C)(C)C)c1`, for which the AC50 was 143 µM (active).

Consider `Nc1cc(N)cc(C(=O)O)c1`, for which the compound was called inactive. For the compound `CC(CN1c2ccccc2Sc2ccccc21)N(C)C` (stereo not given), the AC50 is 38.8 µM (active). For the compound `CC(C=O)Cc1ccc(C(C)C)cc1` (stereo not given), the call was inactive. On to `CC(C)(C)C(=O)c1ccccc1`, for which the call was inactive. `C=CC(C)(O)CCC=C(C)CCC=C(C)C` (stereo not given): the AC50 is 82.7 µM (active). With `CN(C)c1ccc(O)c2c1C[C@H]1C[C@H]3[C@H](N(C)C)C(=O)C(C(N)=O)=C(O)[C@@]3(O)C(=O)C1=C2O`, the call was inactive.

Consider `Nc1cc([N+](=O)[O-])ccc1Cl`, for which the call was inactive. Regarding `O=C=NC1CCC(CC2CCC(N=C=O)CC2)CC1` (stereo not given), the AC50 was 61.8 µM (active). In the case of `CCCCc1ccc(N)cc1`, the result was inactive. Same read-out and setting: the value for `O=C(O)CCCCC1CCSS1` (stereo not given) was “inactive”; that for `C=C[Si](OCC)(OCC)OCC` was “inactive”; that for `CCCCOCCOCCSC#N` was “inactive”. As for `CCC(C)(O)CCC=C(C)C` (stereo not given), the compound was classed as inactive.

As to `O=C1CCCCCCCCCCCCCCO1`, the AC50 is 69.4 µM (active). As to `Clc1ccc(Cl)c(Cl)c1Cl`, the compound was called inactive.

As to `CCN(CC)CCOC(=O)c1ccc(N)cc1`, the result was inactive. Still for that read-out and setting: the value for `CC(C)(C)c1n[nH]c(=S)n(N)c1=O` was “inactive”; that for `OCCCCCO` was “inactive”.
